# Laboratory results reported in article PMC5540273 (PLoS ONE, 2017).
# Tested on: NEK2
# Conditions: concentration: 1 μM, replicates: in singlicate; n = 1
# 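Note: KINOMEscan kinase panel screen.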
row,Structure (SMILES),%Inh [%]
1,O=C(O)C(F)(F)F.O=C(O)C(F)(F)F.O=c1[nH]ccc2nc(N[C@@H]3CCCNC3)nc(Nc3ccc(S(=O)(=O)N4CCOCC4)cc3)c12 [GSK2177277],80
2,COc1cc(Nc2nccc(N3CCC(NC(=O)c4cc5ccccc5s4)C3)n2)cc(OC)c1OC (stereo not shown) [GSK1379760],26
3,CN1CCN(Cc2cccc(-c3ccc4c(Nc5ccc(Oc6ccccc6)cc5)ccnc4c3)c2)CC1 [GW578342],0
4,Fc1ccc(-c2ncn(C3CCNCC3)c2-c2ccnc(Oc3ccc(-c4ccccc4)cc3)n2)cc1 [SB-245391],25
5,Cc1ccc(S(=O)(=O)Nc2ccc(Nc3nccc(Nc4cccc5[nH]ncc45)n3)cc2)cc1 [GSK581271],4
6,COC(=O)Nc1nc2ccc(Oc3ccc(NC(=O)Nc4cc(C(F)(F)F)ccc4F)cc3)cc2n1C.Cl [GW692089],0
7,O=C(Nc1n[nH]c2nc(-c3ccc(O)cc3)ccc12)C1CC1 [SB-710363],3
8,CNC(=O)c1ccccc1Nc1nc(Nc2ccc(N3CCOCC3)cc2)ncc1Cl.Cl [GSK1576028],89
9,Cl.NC(=O)c1cccc(Nc2nccc(Nc3ccc(Oc4c(Cl)cccc4Cl)c(Cl)c3)n2)c1 [GW659009],1
10,COc1cc(Nc2nccc(-c3c(-c4cccc(NC(=O)c5c(F)cccc5F)c4)nn4ccccc34)n2)cc(OC)c1OC [GSK323521],78
11,Cn1cc(-c2ccc3c(c2)CCN3C(=O)Cc2cccc(F)c2)c2c(N)ncnc21 [GSK2603358],73
12,Cc1cccc(Nc2nc(N[C@H]3CCNC3)ncc2C(N)=O)c1.Cl [GSK2197149],0
13,c1ccc(-c2n[nH]cc2Nc2ccnc3ccccc23)nc1 [GW694077],99.1
14,CN(C)Cc1ccc(-c2ccc3c(Nc4ccc(Oc5ccccn5)cc4)ccnc3c2)o1 [GW567148],0
15,CCS(=O)(=O)c1ccc(OC)c(Nc2nccc(-c3c(-c4cccc(NC(=O)c5c(F)cccc5F)c4)nn4ncccc34)n2)c1 [GSK326180],4
16,COc1cccc(C2=C(Nc3ccc(Cl)c(C(=O)O)c3)C(=O)NC2=O)c1 [SB-390769],0
17,COc1cccc(NC(=O)NC2CCN(c3ccnc(Nc4cc(OC)c(OC)c(OC)c4)n3)C2)c1 (stereo not shown) [GSK1379763],21
18,Cc1ccc(C)c(NC(=O)NC2CCN(c3ccnc(Nc4ccc(F)cc4)n3)C2)c1 (stereo not shown) [GSK1379720],0
19,Cc1ccc(F)c(C(=O)Nc2cccc(-c3nn4ccccc4c3-c3ccnc(Nc4cccc(F)c4)n3)c2)c1F [GSK361061],0

row,Structure (SMILES),%Inh [%]
1,Cc1occc1-c1ncc(OC[C@@H](N)Cc2c[nH]c3ccccc23)cc1-c1ccc2[nH]nc(C)c2c1.O=C(O)C(F)(F)F [GSK682037],0
2,COc1ccc(Nc2nccc(N3CCC(NC(=O)Nc4cccc(OC)c4)C3)n2)cc1 (stereo not shown) [GSK1379742],17
3,CC(=O)N1CCN(c2ccc(Nc3nccc(-c4sc(C(C)C)nc4-c4cccc(NS(=O)(=O)c5cccc(Cl)c5)c4)n3)cn2)CC1 [GSK1660437],42
4,Nc1ncnc2c1nc(-c1ccccc1)n2-c1ccccc1 [SKF-97293],0
5,O=C(NC1CCN(c2ccnc(Nc3ccc(F)cc3)n2)C1)c1cc2ccccc2s1 (stereo not shown) [GSK1379716],8
6,COc1cccc(C(=O)Nc2cccc(Oc3ccc4nc(NC(=O)C5CC5)cn4n3)c2)c1,8
7,Cl.Cl.NCC(C(=O)Nc1cc(Br)c(-c2ccnc3[nH]ccc23)s1)c1ccccc1 (stereo not shown) [GSK1269851],15
8,Cn1cc(-c2ccc3c(c2)CCN3C(=O)Cc2cccc(Cl)c2)c2c(N)ncnc21 [GSK2606590],66
9,COc1cc(Nc2ncc3c(C)nc(-c4cc5ccccc5[nH]4)n3n2)cc(OC)c1OC [GW869516],70
10,O=C(Nc1cccc(-c2nn3ccccc3c2-c2ccnc(Nc3cccc(F)c3)n2)c1)c1c(F)ccc(F)c1Cl [GSK357952],20
11,C[C@@H](Oc1cc(-n2cnc3cc(-c4ccnc(NCCS(C)(=O)=O)c4)ccc32)sc1C(N)=O)c1ccccc1Cl [GSK907232],98.8
12,COc1cccc(-c2ccc3c(NC(=O)C4CC4)n[nH]c3n2)c1 [SB-710903],0
13,Cc1ccc(C(=O)N2CC[C@@H](O)C2)cc1-n1c(C)cc(OCc2ccc(F)cc2F)c(Br)c1=O,0
14,Cl.c1ccc(-c2ccc3c(Nc4ccc5[nH]ccc5c4)ccnc3c2)nc1 [GW440138],0
15,CCc1ccc(-c2ccc3c(c2)-c2c(cnn2C)S(=O)(=O)N3C)cc1,5
16,COc1ccc(Nc2nccc(NCCNC(=O)c3cc4ccccc4s3)n2)cc1 [GSK1379896],22
17,Nc1ncc(-c2ccc3nccc(-c4ccncc4)c3c2)cc1S(=O)(=O)N1CCOCC1 [GSK1627798],12
18,O=C(Nc1n[nH]c2cc(-c3ccoc3)ccc12)C1CC1 [SB-738481],8
